KB-V1 cytotox: kills drug-selected multidrug resistant KB-V1 cells; 3.4% of 400,000 active; KB-V1 MDR cells viability, CellTiter-Glo, 72 h; Potency, µM (top dose mostly 46.1 µM), most hits filed as cytotoxic; further: nearly all actives have a fitted effect of over 60% in size
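KB-V1 MDR subline cells in DMEM (phenol-red free, 10% FBS) exposed to compounds in qHTS concentration series for 72 h at 37 degrees C. Viability read by CellTiter-Glo luminescence; concentration-effect curves fitted after normalization and correction.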
SW480 rerep: DNA re-replication induction in SW480 cells; Potency, µM (top dose mostly 46.1 µM), most hits filed as activators; AID 624297; SW480 DNA re-replication, Hoechst DNA content imaging, 48 h; 1.8% of 340,000 active; further: nearly all actives have a fitted effect of over 55% in size
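Cells (250 per well) received 23 nL compound or DMSO by pin tool and were kept 48 hr at 37 C, 5% CO2. Nuclei were then stained with Hoechst for 40 min and scanned for DNA content.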
ELG1 repair inh: blocks ELG1-dependent DNA repair in HEK293T cells; AID 504467; 2.3% of 330,000 active; Potency, µM (titrated, usually from 46.1 µM), actives largely listed as inhibitors; HEK293T ELG1-luciferase reporter, luminescence, 16 h; DNA damage induced by 5-fluorouridine; further: nearly all actives have a fitted effect of over 55% in size
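Quantitative HTS, concentration-response format. 2,000 cells/well co-treated with 5-fluorouridine and compound, 16 hr in 5% CO2 at 37 °C; ONE-Glo luminescence read after 30 min.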
MCF10A rereplic: DNA re-replication induction in MCF 10a cells. MCF 10A DNA re-replication, Hoechst nuclear intensity, 48 h. 2.9% of 350,000 active. Potency, µM (series often up to 46.1 µM), usual class: activators; further: nearly all actives have a fitted effect of over 50% in size
KB-3-1 tox: kills parental KB-3-1 adenocarcinoma cells; AID 1347075; KB-3-1 viability, CellTiter-Glo ATP luminescence, 72 h; Potency, µM (titrated, usually from 46.1 µM), actives largely listed as cytotoxic; 1.4% of 400,000 active; further: nearly all actives have a fitted effect of over 60% in size
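Cytotoxicity measured as CellTiter-Glo luminescence after 72 h at 37 C. Compound titrations were pinned onto drug-naive KB-3-1 parental adenocarcinoma cells grown in DMEM with 10% FBS, and normalized data fitted to concentration-response curves.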
Numbers stand for hits; i = inactive; ? = inconclusive; nt = not tested or not shown; [ ] = another dose, or the depositor's remark. Most compounds without a hit are left out; they make up all but 8.2% or so of the library. The call rests on the fitted dose curve; in most records, active means well fitted curve in the direction sought with a large enough effect; inconclusive means small, poorly fitted or top-dose-only effect, or another doubt; inactive means no such curve, though single readings can be large; an effect the other way counts as inactive or inconclusive.

SMILES | KB-V1 cytotox | SW480 rerep | ELG1 repair inh | MCF10A rereplic | KB-3-1 tox
O=C(NNc1nc2cc3c(cc2s1)OCO3)c1ccc(F)cc1 | ? | i | ? | i | i
Cc1occc1C(=O)NNC(=O)COc1ccc(Br)cc1Br | 15µM | i | ? | i | i
COc1cc(C(=O)N2CCN(c3cccc(C(F)(F)F)c3)CC2)ccc1OCC(=O)N1CCOCC1 | 18µM | i | nt | i | i
Cc1nn(-c2ccc(F)cc2)c(Cl)c1/C=C/C(=O)OCC(=O)Nc1c(F)c(F)c(F)c(F)c1F | i | i | i | ? | i
O=C(Nc1cccc([N+](=O)[O-])c1)c1ccc2c(c1)OCCO2 | 21µM | i | ? | i | ?
Cc1ccc(S(=O)(=O)N2CCCCC2)cc1NCC(=O)Nc1ccc(Br)cc1F | ? | nt | nt | nt | 3.3µM
Cc1nn(-c2ccccc2)c(OC(=O)c2ccccc2F)c1S(=O)(=O)c1ccccc1 | ? | nt | nt | nt | i
Cc1ccn(-c2n[nH]c(C)c2[N+](=O)[O-])n1 | i | i | i | i | i
CCCCCCCCNS(=O)(=O)CCNC1CC1 | i | i | nt | i | i
COc1ccc(CCn2c(NN)nc3c2c(=O)[nH]c(=O)n3C)cc1 | ? | 14.6µM | i | ? | 13µM
CC(=O)c1ccc(NC(=O)CC2Sc3ccccc3NC2=O)cc1 (stereo unspecified) | i | nt | nt | nt | i
Cc1ccc(-c2cnc3cccnn23)cc1F | i | nt | nt | nt | i
Cc1ccc(Nc2nc(NCCO)nc3c2cnn3C)cc1Cl | i | ? | ? | i | i
Nc1c(S(=O)(=O)c2cccs2)c2nc3ccccc3nc2n1/N=C/c1cccc(O)c1 | ? | ? | 18µM | 6.5µM | ?
Cc1onc(-c2ccccc2)c1C(=O)N1CCCC(C)(C(=O)NS(=O)(=O)C2CC2)C1 (stereo unspecified) | i | nt | nt | nt | i
CCCN1CCN(C(=S)Nc2ccc3nc(N4CCN(CC)CC4)cc(C)c3c2)CC1 | i | ? | i | 18.4µM | i
O=C(CCl)N(c1ccccc1)c1ccccc1 | ? | i | 20.6µM | ? | ?
Cc1ccc(C(=O)NC(=S)NCc2cccnc2)cc1C | ? | i | i | i | i
CCCCC(=NCCc1c(C)[nH]c2ccccc12)C1=C(O)CC(c2ccccc2)CC1=O (stereo unspecified) | 9.2µM | 10µM | ? | 8.2µM | 13µM
CC1CCCCC1NC(=O)c1cc(Cl)nc2ccccc12 (stereo unspecified) | i | nt | nt | nt | i
CCN(CC)S(=O)(=O)c1ccc(N2CCOCC2)c(NC(=O)c2cc(C)cc(C)c2)c1 | i | i | 8.2µM | i | i
Cc1ccc(-c2csc3nc(SCC(=O)N(C)C)n(Cc4ccccc4)c(=O)c23)cc1 | i | i | 21µM | ? | ?
CN1CCN(c2ccc(S(=O)(=O)N3CCOCC3)cc2NC(=O)CC(C)(C)C)CC1 | i | i | i | i | i
COc1ccc(CNc2cccc3[nH]c(C(F)(F)F)nc23)cc1 | i | i | ? | i | i
CCn1c(=O)cc(OCC(=O)Nc2ccc(C)cn2)c2ccccc21 | ? | i | ? | 21µM | i
SMILES | KB-V1 cytotox | SW480 rerep | ELG1 repair inh | MCF10A rereplic | KB-3-1 tox
COc1cc(NC(=O)c2cc(-c3cccs3)on2)cc(OC)c1OC | 6.51µM | ? | ? | ? | ?
C#CCSc1nccc(-c2nn(-c3ccc(C)cc3)ccc2=O)n1 | ? | i | 9.2µM | ? | i
Cc1ccc(NNC(=O)C(=O)N2CCCCC2)cc1 | i | i | i | 6.51µM | i
CCOc1ccc(Nc2nc(NCc3ccco3)nc(N)c2[N+](=O)[O-])cc1 | i | i | i | i | i
CN1C[C@@H]2[C@@H]3C(=O)N(Cc4ccccc4)C(=O)[C@@H]3[C@](C)(C1=O)N2C(=O)c1ccc(F)cc1 | i | i | nt | i | i
Cc1cc2oc(=O)cc(CN3CCN(S(=O)(=O)/C=C/c4ccccc4)CC3)c2cc1C | 2.59µM | i | i | i | i
CCOC(=O)N1CCN(C(=O)c2ccc3nc(SCc4ccc(F)cc4)n(C)c3c2)CC1 | 9.2µM | i[9.22 µM] | 13µM | i | i
COc1cccc(NC(=O)N2CCN(c3nc(-c4cccc(OC)c4)cs3)CC2)c1 | 16.4µM | ? | 14.6µM | i | ?
CCOC(=O)CSc1cc(-c2ccccc2)nc2ncnn12 | i | i | ? | 2.3µM | i
COc1ccc(S(=O)(=O)N2CCC(C(=O)NC(c3nc4ccccc4[nH]3)C(C)C)CC2)cc1 (stereo unspecified) | i | i | i | ? | i
Cc1ccc(N2CCN(C(=O)Nc3cn(CC(C)C)c(=O)c4ccccc34)CC2)c(C)c1 | i | nt | nt | nt | i
Cc1ccc(C(c2c(C)n(C)n(-c3ccccc3)c2=O)c2c(C)n(C)n(-c3ccccc3)c2=O)s1 | i | ? | 23µM | i | ?
COCCNC(=O)C1CC(c2cccc([N+](=O)[O-])c2)=NO1 (stereo unspecified) | i | ? | i | i | i
CN(C)S(=O)(=O)c1ccc(-c2csc(N/N=C/c3ccc(O)cc3)n2)cc1 | 14.6µM | i | ? | ? | 20.6µM
COc1ccccc1-c1nn2c(-c3ccco3)nnc2s1 | 10µM | i | ? | i | i
COc1ccc(CC(=O)Nc2cccc(-c3nnc(-c4ccccc4)o3)c2)cc1OC | ? | i | 5.01µM | 20.6µM | ?
N#CCc1c(C#N)c(N)nc(N2CCN(c3ccc(F)cc3)CC2)c1C#N | 12µM | i | ? | ? | ?
COCCNC(=O)C1(C)CCCN(C(=O)c2cccc(C(F)(F)F)c2)C1 (stereo unspecified) | i | nt | nt | nt | i
COc1cccc(OCC(Cn2cnc3ccccc32)OC(C)=O)c1 (stereo unspecified) | 16.4µM | i | i | i | i
COc1ccc(C2=Nn3c(nnc3-c3ccccc3Cl)SC2)cc1OC1CCCC1 | i | 21µM | ? | 16µM | ?
Cc1ccc(C(c2nnnn2CCc2ccccc2)N2CCSCC2)cc1 (stereo unspecified) | ? | i | i | i | i
O=C(Nc1ccccc1)c1ccc(S(=O)(=O)N2CCCC2)cc1 | i | i | i | i | i
Cc1cccc(-n2ccnc2SCC(=O)Nc2nccs2)c1 | i | i | ? | i | i
CCOC(=O)c1sc(N2C(=O)c3oc4ccc(F)cc4c(=O)c3C2c2ccc(C)cc2)nc1C (stereo unspecified) | i | nt | nt | nt | i
CCCCN(C(=O)CN1C(=O)C2CCCCC2C1=O)c1c(N)n(CCC)c(=O)[nH]c1=O (stereo unspecified) | i | i | i | i | i
COc1ccc(C(=O)NCCNc2nc3cc(C)cc(C)c3cc2C#N)cc1 | ? | nt | nt | nt | i
CCOC(=O)C1(C)CCCN1C(=O)c1cc(F)ccc1C (stereo unspecified) | i | nt | nt | nt | i
COC(=O)c1cccc(CN2C(=O)SC(Nc3ccc(Br)cc3)C2=O)c1 (stereo unspecified) | i | nt | nt | nt | i
COc1ccc(-n2ccnc(NCc3ccc(C)cc3)c2=O)cc1OC | i | nt | nt | nt | i

Screening results from PubChem BioAssay.
